What is called AC50 is the midpoint of the concentration-response curve, whichever way the signal moves.

SMILES strings stand for the structures. Results filed as inconclusive are left out. Calls of active or inactive are those of the source. How the source made its calls: active means hit-call score of the fitted dose curve at least 0.9, where 1 is the maximum; inconclusive means response in the unintended direction; inactive means score below 0.9.

Data on 6 compounds can be found in PubChem BioAssay (EPA / NIEHS).

Chain of Estrogen receptor (Homo sapiens) (P03372 whole entry, looked up, the tested form may be a part): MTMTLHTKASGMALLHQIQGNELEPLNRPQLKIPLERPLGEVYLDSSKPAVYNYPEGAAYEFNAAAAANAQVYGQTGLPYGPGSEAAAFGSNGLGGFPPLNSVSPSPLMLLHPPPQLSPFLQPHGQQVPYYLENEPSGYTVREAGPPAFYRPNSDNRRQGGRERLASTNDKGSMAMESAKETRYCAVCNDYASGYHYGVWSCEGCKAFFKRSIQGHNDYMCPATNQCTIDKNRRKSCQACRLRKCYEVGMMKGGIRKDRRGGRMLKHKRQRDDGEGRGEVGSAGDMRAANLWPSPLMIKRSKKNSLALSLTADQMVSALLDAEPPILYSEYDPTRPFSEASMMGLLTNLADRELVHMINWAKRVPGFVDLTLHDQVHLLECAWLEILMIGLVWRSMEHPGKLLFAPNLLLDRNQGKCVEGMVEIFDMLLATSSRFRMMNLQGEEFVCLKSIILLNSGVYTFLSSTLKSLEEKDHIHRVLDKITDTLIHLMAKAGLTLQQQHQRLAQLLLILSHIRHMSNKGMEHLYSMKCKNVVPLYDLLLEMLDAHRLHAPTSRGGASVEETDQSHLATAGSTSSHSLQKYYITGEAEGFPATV

In the first test the target is Estrogen receptor (Homo sapiens) (UniProt P03372). In words: OT_ER_ERaERa_1440: Odyssey Thera (OT) 24-hour HEK293T Protein-Complementation Assay for Estrogen Receptor-alpha/-alpha Homodimer (AID 2283349).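 Further: hits raise fluorescence above DMSO for agonists and antagonists alike.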 Summed up:
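HEK293T, stable ERα LBD (aa 310-547) homodimer PCA; 24 h compound exposure; mean fluorescence intensity (nuclear for agonists, nuclear plus cytoplasmic for antagonists) vs vehicle; positive fitting direction, DMSO baseline.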
Regarding `CS(=O)(=O)OCCCCOS(C)(=O)=O`, the compound was classed as inactive.

Take `OCC(O)c1ccccc1` (stereo not given): the call was inactive.

In the case of `CC(C)NCC(O)COc1ccc(CC(N)=O)cc1` (stereo not given), the compound was called inactive.

As for `CC(C)CCCCCCc1ccc(OCCOCCO)cc1`, the compound was classed as inactive.

With `CCCCCCCCCCCC(=O)OCC(O)CO` (stereo not given), the result was inactive.

For the compound `O=C(Nc1ccc2c(O)c(N=Nc3ccc(N=Nc4ccc(S(=O)(=O)O)cc4)cc3)c(S(=O)(=O)O)cc2c1)c1ccccc1`, the call was inactive.

The next test shares this target. Briefly: OT_ER_ERaERa_0480: Odyssey Thera (OT) 8-hour HEK293T Protein-Complementation Assay for Estrogen Receptor-alpha/-alpha Homodimer (AID 2283351).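 Further: rise in fluorescence from reassembled reporter fragments on ERα LBD homodimer in nucleus or whole cell.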 Summed up:
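HEK293T cells stably expressing a PCA pair of ER alpha LBD (residues 310-547) were dosed for 8 hours. The gain in fluorescence intensity, nuclear for agonists and whole-cell for antagonists, was measured by laser scanning cytometry against DMSO vehicle.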
Take `CS(=O)(=O)OCCCCOS(C)(=O)=O`: the compound was classed as inactive.

With `OCC(O)c1ccccc1` (stereo not given), the outcome was inactive.

In the case of `CC(C)NCC(O)COc1ccc(CC(N)=O)cc1` (stereo not given), the compound was classed as inactive.

For the compound `CC(C)CCCCCCc1ccc(OCCOCCO)cc1`, the compound was called inactive.

As for `CCCCCCCCCCCC(=O)OCC(O)CO` (stereo not given), the outcome was inactive.

As to `O=C(Nc1ccc2c(O)c(N=Nc3ccc(N=Nc4ccc(S(=O)(=O)O)cc4)cc3)c(S(=O)(=O)O)cc2c1)c1ccccc1`, the compound was classed as inactive.

The target of another test is Estrogen receptor (Homo sapiens) + Estrogen receptor beta (Homo sapiens) (UniProt P03372+Q92731). Briefly: OT_ER_ERaERb_0480: Odyssey Thera (OT) 8-hour HEK293T Protein-Complementation Assay for Estrogen Receptor-alpha/-beta Heterodimer (AID 2283352). Summed up: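 Increase in mean fluorescence intensity, measured by laser scanning plate cytometry, reported ER-alpha/ER-beta LBD complementation in HEK293T cells after 8 h chemical exposure. DMSO served as baseline; basal signal is low, punctate and cytoplasmic.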
Chain of Estrogen receptor (Homo sapiens) + Estrogen receptor beta (Homo sapiens) (P03372 whole entry, looked up, the tested form may be a part): as above
Chain of Estrogen receptor (Homo sapiens) + Estrogen receptor beta (Homo sapiens) (Q92731 whole entry, looked up, the tested form may be a part): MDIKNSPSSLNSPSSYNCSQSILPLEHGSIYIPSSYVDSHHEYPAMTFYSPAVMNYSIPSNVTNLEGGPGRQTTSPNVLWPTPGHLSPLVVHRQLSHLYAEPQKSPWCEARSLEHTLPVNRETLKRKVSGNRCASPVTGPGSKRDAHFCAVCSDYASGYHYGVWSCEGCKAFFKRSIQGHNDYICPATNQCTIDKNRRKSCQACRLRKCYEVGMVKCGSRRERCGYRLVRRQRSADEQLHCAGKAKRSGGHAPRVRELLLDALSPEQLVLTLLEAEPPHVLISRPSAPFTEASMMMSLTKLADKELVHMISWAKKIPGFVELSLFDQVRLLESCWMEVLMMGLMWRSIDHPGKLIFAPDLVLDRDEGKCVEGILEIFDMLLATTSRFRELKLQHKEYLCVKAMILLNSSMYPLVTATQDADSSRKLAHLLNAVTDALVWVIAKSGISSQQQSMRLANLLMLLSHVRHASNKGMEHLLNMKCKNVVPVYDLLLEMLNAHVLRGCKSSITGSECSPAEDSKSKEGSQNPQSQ
In the case of `CC(C)CCCCCCc1ccc(OCCOCCO)cc1`, the AC50 is 33.8 µM (active).

Turning to `CCCCCCCCCCCC(=O)OCC(O)CO` (stereo not given), the outcome was inactive.

`O=C(Nc1ccc2c(O)c(N=Nc3ccc(N=Nc4ccc(S(=O)(=O)O)cc4)cc3)c(S(=O)(=O)O)cc2c1)c1ccccc1`: the outcome was inactive.
